Screening results as filed in PubChem BioAssay.
The list is not random: actives were taken first. Their share in the collection is about 4.4%.
D1 agonist: Allosteric Agonists of the Human D1 Dopamine Receptor: qHTS; D(1A) dopamine receptor (Homo sapiens), P21728; HEK293 T-REx D1 cells, calcium flux, agonist mode; activation, % at 2 µM; 360,000 tested, 1% active; also: 0% is about no effect
Target sequence (P21728 whole entry, looked up): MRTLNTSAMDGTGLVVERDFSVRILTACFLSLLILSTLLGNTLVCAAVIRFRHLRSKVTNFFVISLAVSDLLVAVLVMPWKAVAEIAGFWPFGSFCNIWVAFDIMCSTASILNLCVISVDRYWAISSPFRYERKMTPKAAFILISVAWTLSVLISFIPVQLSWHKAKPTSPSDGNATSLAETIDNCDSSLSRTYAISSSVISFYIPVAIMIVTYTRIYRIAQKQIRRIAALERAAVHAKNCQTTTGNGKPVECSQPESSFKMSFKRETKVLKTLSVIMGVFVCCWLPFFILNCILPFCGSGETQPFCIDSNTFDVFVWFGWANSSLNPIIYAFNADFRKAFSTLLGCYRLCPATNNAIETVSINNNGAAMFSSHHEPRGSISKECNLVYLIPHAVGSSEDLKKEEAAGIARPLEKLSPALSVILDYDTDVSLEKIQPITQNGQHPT
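Tetracycline-induced HEK293 TREx D1 cells, force-coupled to calcium signalling, were dye-loaded with a no-wash calcium kit. Compound was pin-added after a 10 s baseline. Fluorescence was read kinetically at 1 cycle/s for 180 s, with calcium rises flagged as agonism.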
USP1 inh: Inhibitors of USP1/UAF1: Primary Screen. recombinant USP1/UAF1, Ub-Rhodamine cleavage fluorescence. 390,000 tested, 0.23% active. Potency, µM (titrated, usually from 57.1 µM), inactives show at the top dose activity change, negative = inhibition, actives largely listed as inhibitors. AID 743255, 2014. Ubiquitin carboxyl-terminal hydrolase 1 (Homo sapiens), O94782; active = well fitted inhibition curve with a large enough effect; inconclusive = small, poorly fitted or top-dose-only effect; inactive = no such curve, though single readings can be large or run the other way; also: potency is read from the fitted curve at half-maximal effect; % is scaled to controls: 0 for no effect and ±100 for the full control effect; nearly all actives have a fitted effect of over 60% in size
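In this screen, compounds sit with the deubiquitinase complex (1nM) for 15 min at room temperature before Ub-Rho is added at 150nM final. Fluorescence rise is then followed for 6 reads every 60 seconds.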
D1 antag: Antagonist of Human D 1 Dopamine Receptor: qHTS; D(1A) dopamine receptor (Homo sapiens), P21728; HEK293 TREx D1 cells, calcium flux, dopamine EC80; hits give low values; activity change, negative = inhibition, % at 10 µM; 360,000 tested, 3.2% active; AID 504652, 2011; in the data active = activity change below about -30%; also: % is scaled to controls: 0 for no effect and ±100 for the full control effect
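HEK293 T-REx cells expressing inducible, force-coupled D1 receptor; no-wash Ca dye, 30–90 min RT. Cmpd → 180 s read at 1 Hz → EC80 DA → 180 s read.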
TRHR PAM: qHTS for Small Molecule Agonists and Allosteric Enhancers of Human TRH Receptor: Primary Screen for Enhancers; Thyrotropin-releasing hormone receptor (Homo sapiens), P34981; TRHR cells, fluo-8 calcium fluorescence, EC20 TRH enhancement; enhancement, % at 2 µM; 360,000 tested, 0.66% active; AID 493056, 2011; in the data active = enhancement above about 30%; also: 0% is about no effect
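Enhancer read-out: after compound pinning and an initial kinetic agonist-mode read, an EC20 of TRH (10 nM final) was injected and fluo-8 calcium signal (Ex 480/Em 530) followed at 1 s/cycle for 100 cycles in TRHR-expressing cells.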
D1 potentiator: Potentiators of Human D1 Dopamine Receptor: qHTS. D(1A) dopamine receptor (Homo sapiens), P21728. potentiation, % at 10 µM. 360,000 tested, 0.036% active. HEK293 TREx D1 cells, calcium flux, dopamine EC20 potentiation. AID 504651, 2011; in the data active = potentiation above about 30%; also: 0% is about no effect
TRHR ag: qHTS for Small Molecule Agonists and Allosteric Enhancers of Human TRH Receptor: Primary Screen for Agonists; 360,000 tested, 0.18% active; activation, % at 2 µM; Thyrotropin-releasing hormone receptor (Homo sapiens), P34981; TRHR cells, calcium flux fluo-8, FDSS agonist mode; also: 0% is about no effect
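TRHR-expressing cells, plated overnight in medium with 10% serum, were loaded with fluo-8 calcium dye at room temperature. After a 10 s baseline, library compound was pin-added and calcium release was recorded kinetically (ex 480/em 530) as agonist response.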
* hit, by the source's call; ? = inconclusive; . = not tested or not shown; ! = a repeat was not active. Rule as the data show it, unless noted: active = activation above about 30%; inactive = the rest.

SMILES	D1 agonist	USP1 inh	D1 antag	TRHR PAM	D1 potentiator	TRHR ag
CC(=O)Nc1cccc(NC(=O)c2cc3ccccc3o2)c1	3	-9%	-9	-4	-3	0
Cc1cccc(N2CCN(c3nc4ccccc4c4nnc(C)n34)CC2)c1C	3	-4%	3	0	2	-1
Fc1cc(F)c(C2SCCN2C(=S)Nc2cccc(C(F)(F)F)c2)c(F)c1 (configuration not stated)	77*	-7%	0	-20	-4	16
CCC(=O)c1ccc2ncccc2c1	0	-15%	-30*	-5	-8	0
CCN(CC)S(=O)(=O)c1cc(C(=O)Nc2ccccc2C(=O)O)ccc1OC	0	-9%	-1	39*	3	-1
CCc1ccc(C(=O)c2cn(CC(=O)Nc3cc(OC)ccc3OC)c3nc(C)ccc3c2=O)cc1	7	-31%	-49*	4	-2	0
Cc1ccc(OCc2nc(-c3ccc(C(=O)N4CCN(c5ccccc5)CC4)cc3)oc2C)cc1	2	-14%	3	0	0	0
CC1c2ccccc2SC(CCCN(C)C)c2ccccc21 (configuration not stated)	48*	-16%	-48*	5	-1	1
COc1cccc(C2CC(C(F)(F)F)n3ncc(C(=O)NCc4ccco4)c3N2)c1 (configuration not stated)	3	-19%	-9	32*	9	-1
Cc1ccc(-c2nn(-c3ccc(F)cc3)c3c2cnc2cc(F)c(F)cc23)cc1	0	-8%	-14	-10	-1	2
COC(=O)N/N=C(\C)c1ccc(-n2ccnc2)cc1	3	-23%	2	41*	0	0
COc1ccc(-c2cc(C(=O)Nc3c(C(=O)c4ccc(C)c(F)c4)oc4ccccc34)no2)cc1	-2	-12%	5	6	0	-1
Cc1ccc2c(c1)-c1cc(C)nn1C(c1cc(Br)ccc1O)N2 (configuration not stated)	15	-17%	-17	12	1	0
N#C/C(=C\c1ccc(N2CCOCC2)o1)C(=O)NCC1CCCO1 (configuration not stated)	1	?	-13	3	0	0
Cn1c(C(=O)O)cc2cc(Oc3ccccc3)ccc21	3	-3%	12	-1	0	1
Cc1ccc(Cl)cc1N1CCN(C(=O)c2cc(S(=O)(=O)N3CCC(C)CC3)cn2C)CC1	5	-16%	8	3	0	0
CCNC(=O)N1CCN(CCCC(c2ccc(F)cc2)c2ccc(F)cc2)CC1	21	-4%	-73*	-9	-4	4
Cc1ccc(S[C@@H](CCN2CC[C@H](O)CCC2=O)c2ccccc2)cc1	0	-19%	-31*	-4	-3	0
O=C(CSC1=Nc2ccccc2C2=NC(Cc3ccccc3)C(=O)N12)Nc1cccc(Cl)c1 (configuration not stated)	0	-28%	8	-5	0	0
COc1ccc(C2NC(=O)N(C)C3=C2C(=O)N(c2cccc(Cl)c2)C3)cc1 (configuration not stated)	0	-13%	9	0	-2	-1
COc1ccc(C2C(C(=O)N3CCN(c4ccccc4)CC3)c3ccccc3C(=O)N2C)cc1OC (configuration not stated)	2	-13%	-5	6	-2	0
COC(=O)CSc1nc2ccccc2o1	1	22%	-37*	-2	-6	0
CCOC(=O)c1c(NC(=O)CSc2cn(CCNC(=O)c3ccccc3OC)c3ccccc23)sc2c1CCC2	0	-10%	34	22	0	-2
COc1ccccc1CNC(=O)CN(C)c1nn2c(=O)cc(C)nc2s1	3	-25%	7	2	-1	1
Cc1nnc(NC2CCCCC2)[nH]c1=O	3	-10%	-3	3	-2	1
SMILES	D1 agonist	USP1 inh	D1 antag	TRHR PAM	D1 potentiator	TRHR ag
COC(=O)c1cc2c(=O)c3ccccc3oc2nc1C	1	0%	7	-3	6	1
CCCOc1ccc(C(=O)N(Cc2cccs2)c2ccc(C)cc2)cc1	23	-13%	-23	1	0	3
CC(=O)c1cc2c(cc1NC(=O)CSc1nc3ccccc3o1)OCO2	2	-15%	-35*	4	7	0
COc1ccc2[nH]c(=O)c(CN(Cc3ccco3)Cc3nnnn3Cc3ccccc3)cc2c1	0	3%	6	9	-1	-2
N#CC(C#N)=C(N)/C(C#N)=C/c1cc(O)c(O)c(O)c1	30*	-26%	-20	3	2	15
CCOc1ccc(CN2C(=O)c3ccccc3Sc3ccc(C(=O)NCCCN4CCOCC4)cc32)cc1	30*!	-8%	6	7	0	2
Cc1cc(C)cc(NC(=O)C2CCN(S(=O)(=O)c3ccc4c(c3)oc(=O)n4C)CC2)c1	-1	-11%	-34*	-3	-1	-1
Cc1ccc[n+](-c2nc([O-])sc2C=O)c1	19	28µM*	8	2	0	10
COc1ccc(C(=O)NC2CC2)cc1OC1CCN(Cc2ccc(F)cc2)CC1	1	-5%	-40*	-10	-20	0
Clc1nssc1=Nc1ccc(Br)cc1	34*	-36%	-11	2	-6	1
COc1ccc(-n2c(CCC(=O)O)ccc2-c2ccccc2)c(OC)c1	1	-16%	-16	-5	-5	1
Cn1c(=O)oc2cc(S(=O)(=O)N3CCC(C(=O)Nc4ccc(F)c(Cl)c4)CC3)ccc21	4	-25%	-52*	1	-5	0
COc1ccc(NC(=O)NCCCN2CCN(c3cc(C)ccc3C)CC2)cc1	-1	-18%	2	-3	-9	0
O=C(CNc1cccc(S(=O)(=O)N2CCCCCC2)c1)Nc1cccc([N+](=O)[O-])c1	8	-25%	-32*	-2	-11	0
O=S(=O)(c1ccc(NC2CCCc3ccccc32)nc1)N1CCOCC1 (configuration not stated)	6	-12%	-7	8	-4	0
CCOc1ccccc1CN1CCN(Cc2cc(=O)c3ccccc3[nH]2)CC1CCO (configuration not stated)	-1	-12%	-36*	5	-5	0
